Results published in PubChem BioAssay.
Values without a mark were called inactive.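 The calls were made as follows: active = RAM network inhibition above 8.4% in each of two replicates, 3 SD over the compound average; inconclusive = above 8.4% inhibition in only one replicate; inactive = 8.4% inhibition or less in each replicate.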

Experiment: RAM signaling pathway blockade in yeast – S. cerevisiae, Pdr1DBD-CYC8 efflux-inhibited sensitized strain, primary screen (AID 1298);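 also: 0% = DMSO untreated cells without growth and 100% = 10 µM 1-NA-PP1 full growth; higher means more yeast growth rescued from 5-FOA killing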
Details: S. cerevisiae cbk1-as DSE1-URA3 strain, 5-FOA growth OD615, 2 d; at 50 µM; hits give high values

| SMILES | RAM network inhibition [%] |
| --- | --- |
| O=C(NCCCN1CCCC1=O)c1ccc2c(c1)ncn2C1CCCCC1 | 10.9 |
| CC(CCc1ccccc1)NC(=O)CSc1nnnn1C (stereo not given) | 4.5 |
| Cc1cccc(-c2nnc(-c3ccccc3)o2)c1 | 1.78 |
| COc1ccc2[nH]c(C)c(CCN3C(=O)C4CC=CCC4C3=O)c2c1 (stereo not given) | 2.77 |
| CCc1ccccc1NC(=O)c1cc(-c2cccc(O)c2)on1 | 8.2 |
| O=C(O)[C@H](Cc1ccccc1)N1Cc2ccccc2C1=O | 1.15 |
| c1cnn(-c2nc(N3CCOCC3)nc(N3CCOCC3)n2)c1 | -2.04 |
| O=C(COc1ccc(S(=O)(=O)NC2CCCCC2)cc1)N1CCN(c2ccc(F)cc2)CC1 | 3.14 |
| Fc1ccc(C2CC(c3ccccc3)Nc3ncnn32)cc1 (stereo not given) | 1.19 |
| Cn1c(C(=O)N2CCN(c3ncccn3)CC2)cc2c(=O)n(C)c3ccccc3c21 | -0.01 |
| Cc1csc2nc(CNS(=O)(=O)c3ccc4c(c3)OCCO4)cn12 | 2.03 |
| O=C(NC1CCCCC1)c1ccc(S(=O)(=O)N2CCOCC2)cc1 | -0.73 |
| CC(C)CC(NS(=O)(=O)c1ccc2c(c1)oc(=O)n2C)C(=O)N1CC=C(c2ccccc2)CC1 (stereo not given) | 6.89 |
| O=C1CC(N2CCN(C/C=C/c3ccccc3)CC2)C(=O)N1CCc1ccccc1 (stereo not given) | 7.71 |
| CC(=O)C(C)Oc1ccc2c3c(c(=O)oc2c1)CCCC3 (stereo not given) | 0.72 |
| CCOC(=O)c1c(C)n(C)c2ccc(OCC(O)CN3CCCCCC3)cc12 (stereo not given) | 2.14 |
| COCCOC(=O)C1=C(C)NC2=C(C(=O)CC(C)(C)C2)C1c1ccc2c(c1)OCO2 (stereo not given) | 2.6 |
| COc1cc(OC)cc(C(=O)NCC2CCCO2)c1 (stereo not given) | 0.29 |
| O=C(O)c1ccc2c(c1)N(Cc1cccc(F)c1)C(=O)CS2 | 1.36 |
| COc1ccc(S(=O)(=O)Cc2ccc(C(=O)N3CCN(c4cccc(C)c4C)CC3)o2)cc1 | 3.74 |

| SMILES | RAM network inhibition [%] |
| --- | --- |
| CCSc1nc2ccccc2n1S(=O)(=O)c1ccccc1 | 1.37 |
| CN1CCN(Cc2ccc(-c3ccc(Cl)cc3)o2)CC1 | 2.49 |
| CCCn1c2ccccc2c2cc(C(=O)O)ccc21 | 2.82 |
| Clc1ccccc1-c1ccc(/C=N/n2cnnc2)o1 | 4.98 |
| CCOc1ccc(OCC)c(S(=O)(=O)NCc2ccc3c(c2)OCO3)c1 | 5.31 |
| COc1cccc(C2NC(CCSC)(C(=O)O)C3C(=O)N(C(C)C)C(=O)C23)c1O (stereo not given) | -1.51 |
| O=C(NCCCN1CCc2ccccc2C1)C1CCN(c2nnc(-n3cccc3)s2)CC1 | 5.45 |
| N#Cc1ccc(N2CCN(C(=O)c3cccc(F)c3)CC2)c(F)c1 | 0.57 |
| COC(=O)c1sc2nc3c(cc2c1N)COC(C)(C)C3 | 3.17 |
| O=C1CC(c2nc3ccccc3[nH]2)CN1c1ccccc1F (stereo not given) | 1.89 |
| COc1cc2[nH]c(=O)n(CCCC(=O)NCCc3ccccc3)c(=O)c2cc1OC | 2.87 |
| CCOc1ccc(NC(=O)c2ccc(N)cc2)cc1 | 2.88 |
| Cc1cc(Nc2ccc(F)cc2)n2nc(C)nc2n1 | 0.55 |
| O=C1Nc2ccccc2C(O)(C(=O)N2CCCCC2)N1c1ccccc1 (stereo not given) | 7.2 |
| CCCCN1C(=O)C(O)(CC(=O)c2ccccc2OC)c2ccccc21 (stereo not given) | 2.02 |
| CCOC(=O)C1=C(C)S/C(=C\N(C)C)C1=O | -2.3 |
| CCC(C)NC(=O)c1ccc(CS(=O)(=O)c2ccc(OC)cc2)o1 (stereo not given) | -2.32 |
| CCCCCSc1nnc2c(n1)OC(C)N(C(C)=O)c1ccccc1-2 (stereo not given) | 2.22 |
| O=C(c1cc(-c2cccc(O)c2)on1)N1CCc2ccccc2C1 | -2.99 |
| N=c1n(-c2ccccc2)c(O)cc(=O)n1-c1ccccc1 | 6.52 |
